In PubChem BioAssay (Tox21):
Inconclusive results are not listed. A number with no mark means an inactive call. Calls come from the whole dose curve; as a rule, active = well fitted cell-killing curve with a large enough effect in the repeat runs; inconclusive = weak or mixed curves, or effect the other way; inactive = flat fitted curve, though single readings scatter.

test: qHTS RealTime-Glo MT Cell Viability Assay in HepG2 cells - 0 hour (AID 1224889); settings: RealTime-Glo luminescence; series mostly up to 76.8 µM; activity change, negative = cytotoxicity: at the top concentration; note: nearly all actives have a fitted effect of over 50% in size
Source text: U.S. Tox21 Program National Center for Advancing Translational Sciences [NCATS] NIH Chemical Genomics Center [NCGC] U.S. Environmental Protection Agency [EPA] National Institutes of Environmental Health Sciences [NIEHS] National Toxicology Program [NTP] U.S. Food and Drug Administration [FDA] Tox21 Assay Overview: Measure of cell viability is critical in the cell-base assay. Analysis of cell viability is necessary for the characterization of cell responses to cytotoxic drugs and environmental stress. A RealTime-Glo MT Cell Viability Assay to monitor cell viability in real time of continues cell culture during 40 hours of compound treatment was used to screen Tox21 10K library compounds in HepG2 cells. The RealTime-Glo MT Cell Viability Assay is a nonlytic, homogeneous, bioluminescent method to measure cell viability in real time using a simple, plate-based method. The assay involves adding NanoLuc luciferase and a cell-permeant prosubstrate to cells in culture. Viable cells reduce the proprietary prosubstrate to generate a substrate for NanoLuc luciferase. This substrate diffuses from cells into the surrounding culture medium, where it is rapidly used by the NanoLuc Enzyme to produce a luminescent signal. The signal correlates with the number of viable cells, making the assay well suited for cytotoxicity studies.
Tox21 Assay Protocol Summary: The mixture of HepG2 cell suspension and reagents were dispensed at 600cells/6 ul/well in 1536-well tissue culture treated black solid bottom plates using a Multidrop dispenser. After the assay plates were incubated at a 37 C/5% CO2 incubator for 5 hours, 23 nL of compounds dissolved in DMSO, positive and negative controls was transferred to the assay plate by a pintool work station. The plates were incubated at 37 C for 40 hours. The luminescence intensity were measured at 0h, 8h, 16h, 24h, 32h and 40h time points using ViewLux plate reader during compound treatment.
% is set by controls: 0 for no effect and ±100 for the full control effect.

Going from `C1=C\CC/C=C\CC/C=C\CC/1` to `c1ccc2cnncc2c1`, the “activity change, negative = cytotoxicity” value falls from 1.35% to -0.817%.

Compared with `CCC(=O)/C=C/c1ccc(OC)cc1`, `COc1ccc(NC(C)=O)cc1` is higher in “activity change, negative = cytotoxicity” value: 1.43% for the first, 7.19% for the second.

Going from `CCC(C)(C)C1CCC(OC)CC1` (stereo not given) to `CSc1nc(NC2CC2)nc(NC(C)(C)C)n1`, the “activity change, negative = cytotoxicity” value falls from 3.94% to 0.758%.

Going from `CC(=O)CCc1ccc(O)cc1` to `CCCc1ccccc1O`, the “activity change, negative = cytotoxicity” value rises from -0.211% to 14.2%.

Compared with `OCCCCCCO`, `CCCCN(CCO)CCO` is higher in “activity change, negative = cytotoxicity” value: 3.23% for the first, 10.5% for the second.

First: CCCCNc1ccccc1
Second: CCC(C(=O)NC(N)=O)c1ccccc1 (stereo not given)
The “activity change, negative = cytotoxicity” value of the first is lower: -0.267% for the first, 0.0316% for the second.

Compared with `C=CCOc1nc(OCC=C)nc(OCC=C)n1`, `CCCCc1ccc2cccc(S(=O)(=O)O)c2c1` is lower in “activity change, negative = cytotoxicity” value: 4.15% for the first, -0.054% for the second.

Compared with `N#CCc1ccccc1[N+](=O)[O-]`, `COc1ccc(N=[N+]([O-])c2ccc(OC)cc2)cc1` is lower in “activity change, negative = cytotoxicity” value: 0.126% for the first, -1.21% for the second.

Going from `CCC(C)OC(=O)N1CCCCC1CCO` (stereo not given) to `CCCCC1CCCCC(=O)O1` (stereo not given), the “activity change, negative = cytotoxicity” value rises from -4.38% to 0.358%.

First: CC(C)(C)OC(=O)N1C[C@@H](F)C[C@H]1C(=O)O
Second: CC(C)(O)C(=O)c1ccc(OCCO)cc1
The “activity change, negative = cytotoxicity” value of the first is higher: 2.18% for the first, -0.36% for the second.

Going from `N#CCN(CC#N)CCN(CC#N)CC#N` to `CCCCCCCCCCC1CO1` (stereo not given), the “activity change, negative = cytotoxicity” value rises from -12.9% to 6.48%.

First: Nc1cc(N)cc(C(=O)O)c1
Second: C(=C(c1ccccc1)c1ccccc1)c1ccccc1
The “activity change, negative = cytotoxicity” value of the first is higher: 1.76% for the first, -18.3% for the second.

First: Cc1ncc(CSSCc2cnc(C)c(O)c2CO)c(CO)c1O
Second: Cc1c(C)n(CCN(C)C)c2ccc(C(=O)OCCN(C)C)cc12
The “activity change, negative = cytotoxicity” value of the first is higher: -2% [at 35.3 µM] for the first, -4% [at 35.3 µM] for the second.

First: O=c1[nH]c(=O)n([C@H]2O[C@H](CO)[C@@H](O)[C@@H]2O)cc1/C=C\Br
Second: CN1[C@@H]2CC[C@H]1CC(NC(=O)n1c(=O)[nH]c3ccccc31)C2 (stereo not given in full)
The “activity change, negative = cytotoxicity” value of the first is lower: 1.03% [at 35.3 µM] for the first, 3.98% [at 35.3 µM] for the second.

Going from `CCN1CCCC(OC(=O)C(c2ccccc2)c2ccccc2)C1` (stereo not given) to `O=C1C(CCS(=O)c2ccccc2)C(=O)N(c2ccccc2)N1c1ccccc1` (stereo not given), the “activity change, negative = cytotoxicity” value falls from -0.96% [at 35.3 µM] to -11.3% [at 35.3 µM].

Compared with `NS(=O)(=O)c1cc(C2(O)NC(=O)c3ccccc32)ccc1Cl` (stereo not given), `Cc1onc(-c2ccccc2)c1-c1ccc(S(N)(=O)=O)cc1` is higher in “activity change, negative = cytotoxicity” value: -0.342% [at 35.3 µM] for the first, 2.67% [at 35.3 µM] for the second.

First: CCCCCCCCCCCCCCCCCCOCC(O)CO (stereo not given)
Second: CCN(CC)C(=O)c1ccc(O)c(OC)c1
The “activity change, negative = cytotoxicity” value of the first is lower: 0.017% [at 35.3 µM] for the first, 7.9% [at 35.3 µM] for the second.

Compared with `OC[C@H]1O[C@@H]2O[C@H]3[C@H](O)[C@@H](O)[C@@H](O[C@H]4[C@H](O)[C@@H](O)[C@@H](O[C@H]5[C@H](O)[C@@H](O)[C@@H](O[C@H]6[C@H](O)[C@@H](O)[C@@H](O[C@H]7[C@H](O)[C@@H](O)[C@@H](O[C@H]8[C@H](O)[C@@H](O)[C@@H](O[C@H]9[C@H](O)[C@@H](O)[C@@H](O[C@H]1[C@H](O)[C@H]2O)O[C@@H]9CO)O[C@@H]8CO)O[C@@H]7CO)O[C@@H]6CO)O[C@@H]5CO)O[C@@H]4CO)O[C@@H]3CO`, `Oc1ccc2c(c1)OC[C@@H](N1CCC(O)(c3ccc(F)cc3)CC1)[C@H]2O` is lower in “activity change, negative = cytotoxicity” value: 8.9% [at 35.3 µM] for the first, 1.97% [at 35.3 µM] for the second.

Compared with `Nc1[nH]c(=O)ncc1F`, `O=S(=O)(c1cccc2cnccc12)N1CCCNCC1` is higher in “activity change, negative = cytotoxicity” value: -1.52% [at 35.3 µM] for the first, 4.33% [at 35.3 µM] for the second.

Compared with `NC(CS)C(=O)O` (stereo not given), `CC(=O)N[C@@H](CCC(N)=O)C(=O)O` is lower in “activity change, negative = cytotoxicity” value: -0.143% [at 35.3 µM] for the first, -3.21% [at 35.3 µM] for the second.
